Results on 29 compounds are retold here after PubChem BioAssay.

The structures appear in SMILES notation. Activity calls are given as the source filed them.

Luciferin 4-monooxygenase (Photinus pyralis), sequence (P08659 whole entry, looked up): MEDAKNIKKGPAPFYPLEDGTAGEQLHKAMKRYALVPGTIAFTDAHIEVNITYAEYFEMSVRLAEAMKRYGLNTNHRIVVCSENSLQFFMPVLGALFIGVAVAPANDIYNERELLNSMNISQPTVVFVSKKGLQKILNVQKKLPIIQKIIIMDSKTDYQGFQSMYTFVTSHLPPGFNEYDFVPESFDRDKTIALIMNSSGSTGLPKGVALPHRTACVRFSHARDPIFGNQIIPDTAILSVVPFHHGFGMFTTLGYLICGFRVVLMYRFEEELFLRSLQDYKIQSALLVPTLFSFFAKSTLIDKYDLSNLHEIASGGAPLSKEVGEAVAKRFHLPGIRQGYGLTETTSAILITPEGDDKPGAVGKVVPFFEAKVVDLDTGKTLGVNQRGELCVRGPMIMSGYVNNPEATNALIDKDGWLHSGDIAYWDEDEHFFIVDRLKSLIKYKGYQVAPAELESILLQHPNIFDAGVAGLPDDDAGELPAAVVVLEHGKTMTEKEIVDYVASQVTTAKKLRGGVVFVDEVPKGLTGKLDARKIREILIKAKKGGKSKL

The first assay concerns wheat germ agglutinin (Triticum aestivum), Alexa647-labelled. Kind of assay: Alexa647-WGA lectin binding to printed small molecules – biochemical, small-molecule microarray, 635/667 nm fluorescence, artefact control for SMM control-protein annotation, profiling panel (AID 1140).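 Further: score merges 667 nm feature emission with signal to noise over triplicate slides.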 Particulars: WGA-A647 binding, 635 nm fluorescence, higher = more signal.
On to `CO[C@@H]1C=CCC(=O)N2CCC[C@H]2C(=O)OC[C@@H](C)C(=O)OC[C@H]1C`, for which the composite z-score was -0.7. Still for that read-out and setting: as for `COC(=O)CC=C[C@@H](C)[C@H](OCc1cccc(-c2ccccc2)c1)C1CCCCC1`, the figure is 0.534.

As for `O=C1C2=CC[C@H]3C(=O)N(c4cccc(Oc5ccccc5)c4)C(=O)[C@H]3[C@H]2[C@H](O)[C@@H]2O[C@H]12`, the composite z-score is 0.0467. `COC(=O)CC=C[C@@H](C)[C@@H](C=NO[C@@H](C)c1cc(-c2c(C)cc(C)cc2C)no1)NS(=O)(=O)c1ccc(C)cc1` registered a composite z-score of -0.665. On the same count and under the same terms, the figure for `CCOC(=O)[C@H](CC(C)C)NC(=O)CCC1CC(OC(=O)NCCc2ccc(F)cc2)CC2(CCCC(COC(=O)NCC3CCCCC3)O2)O1` (some centres undefined) is 0.676.

Another assay has as its target Luciferin 4-monooxygenase (Photinus pyralis) (UniProt P08659). Put plainly: inhibition of purified Photinus pyralis luciferase – biochemical, luminescence, purified enzyme, 2006 set, primary screen (AID 1141).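 Further: cell-free assay with purified firefly luciferase at 100 ng per well in PBS; test concentration not given here.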 Particulars: purified firefly luciferase, SteadyGlo luminescence, 30 min; higher = more signal, called active from +8 up or from −8 down.
Consider `CCOC(=O)C1=NO[C@@]2(C=C(Br)C3(OCCCO3)[C@H]3O[C@H]32)C1`, for which the z-score was -0.279 (inactive). In the case of `C#CCCCON=C1C[C@@H](O)[C@@H](O)[C@@H]2[C@@H]3C(=O)N(C(C)(C)C)C(=O)[C@@H]3CC[C@H]12`, the z-score is 0.541 (inactive). With `CO[C@@H]1COC(=O)[C@@H](C)COC(=O)[C@@H](C)NC(=O)CC=C[C@@H]1C`, the z-score is 0.138 (inactive). On to `COC(=O)CC=C[C@@H](C)[C@@H](C=NO[C@H](C)c1cn([C@H](CO)Cc2ccccc2)nn1)NS(=O)(=O)c1ccc(C)cc1`, for which the z-score is -0.965 (inactive). Same read-out and setting: the figure for `O=C(C=Cc1ccc2c(c1)OCO2)c1ccc(F)cc1` is -6.89 (inactive); for `CCOC(=O)[C@H](CC(C)C)NC(=O)CCC1CC(OC(=O)NCc2cccc3ccccc23)CC2(CCCC(COC(=O)NCCOC)O2)O1` (some centres undefined) it is 0.561 (inactive); for `C[C@@H]1C=CCC(=O)OC[C@H]2O[C@@H](C=C[C@@H]2O)[C@H](C)C=CCC(=O)OC1` it is -1.82 (inactive).

With `CCOC(=O)[C@H](CC(C)C)NC(=O)CCC1CC(OC(=O)NCc2cccc3ccccc23)CC2(CCCC(COC(=O)NCCCN3CCCC3=O)O2)O1` (some centres undefined), the z-score was 0.974 (inactive). Still for that read-out and setting: the figure for `CSCC[C@@H]1NC(=O)CC=C[C@@H](C)COC(=O)[C@@H](C)COC1=O` is -0.343 (inactive); for `COc1ccc(O[C@H]2C=C[C@@H](c3ccccc3)O[C@@H]2CON=C(C)CCN2CCc3nc(-c4ccccc4)c(-c4ccccc4)cc3C2)cc1` it is 0.84 (inactive). Same read-out and setting: the figure for `C=COC[C@@H]1CN2[C@@H](CC[C@@H](C)[C@@H]2c2ccc(Br)cc2)C(=O)O1` is 0.49 (inactive); for `COC(=O)CC=C[C@@H](C)[C@@H](C=NOCC[C@@H]1C=C[C@H](OC(C)=O)[C@@H](COC(C)=O)O1)NS(=O)(=O)c1ccc(C)cc1` it is 1.2 (inactive); for `CCc1cc2c(nc1CC)CCN(CCC(C)=NOC[C@H]1O[C@H](c3ccccc3)C=C[C@@H]1Oc1ccc(OC)cc1)C2` it is 0.698 (inactive).

For the compound `CC(C)CON=C1C[C@@H](O)[C@@H](O)[C@@H]2[C@@H]3C(=O)N(C4CCCCC4)C(=O)[C@@H]3CC[C@@H]12`, the z-score is 0.0051 (inactive).

For the compound `CCN1C(=O)[C@H]2[C@H]3[C@H](O)[C@H](O)CC(=O)[C@@H]3CC[C@H]2C1=O`, the z-score was -0.497 (inactive). On the same count and under the same terms, as for `COC(=O)C1=C(C)N(Cc2ccccc2)[C@]23O[C@](C(=O)OC)(C(=O)N2[C@@H]1c1ccccc1)C(C(=O)OC)=C3C(=O)OC`, the figure is -0.371 (inactive); as for `CC(C)=NO[C@H](C)c1cn([C@H](CO)Cc2ccccc2)nn1`, -1.69 (inactive); as for `CON=Cc1ccc(C(=O)N2[C@H](c3ccc(C)cc3)[C@@H](C)CC[C@H]2C(=O)OC)cc1`, -1.06 (inactive). Still for that read-out and setting: as for `CCN1C(=O)[C@@H]2[C@H]3C(=CC[C@@H]2C1=O)C1(OCCCO1)[C@H]1O[C@H]1[C@H]3O`, the figure is -26.1 (active); as for `O=C(NN=C1C[C@@H](O)[C@@H](O)[C@@H]2[C@@H]3C(=O)N(C[C@@H]4CCCO4)C(=O)[C@@H]3CC[C@@H]12)OCc1ccccc1`, -0.827 (inactive); as for `CC(CCN1CCc2nc(-c3ccccc3)c(-c3ccccc3)cc2C1)=NOC[C@@H](O)COCc1ccco1`, -1.46 (inactive). As to `O=C1[C@H]2[C@H]3[C@H](O)[C@H](O)CC(=NO[C@@H]4O[C@H](CO)[C@@H](O)[C@H](O)[C@H]4O)[C@H]3CC[C@H]2C(=O)N1c1cccc(Oc2ccccc2)c1`, the z-score was 1.14 (inactive). On the same count and under the same terms, the figure for `O=C1C[C@@H](O)[C@@H](O)[C@@H]2[C@@H]3C(=O)N(Cc4ccc5c(c4)OCO5)C(=O)[C@@H]3CC[C@H]12` is -0.56 (inactive); for `COC(=O)[C@@H]1CC[C@@H](C)[C@H](c2ccc(Br)cc2)N1` it is -0.482 (inactive).
